Screening results (PubChem)
pPAFAH inh: pPAFAH enzyme inhibitors, primary screen, biochemical, fluorescence polarization, human | Platelet-activating factor acetylhydrolase (Homo sapiens), Q13093 | recombinant pPAFAH, FP-rhodamine probe fluorescence polarization | inhibition, % at 3.39 µM | actives 1.5% (n = 330,000) | AID 463082, 2010;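 active = inhibition above the mean inhibition across the screen plus 3 SD, cut at about 25% in these data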;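 also: inhibitors block binding of the rhodamine activity-based probe so polarization drops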
PAFAH1B3 FP inh: PAFAH1B3 enzyme inhibitors, primary screen, biochemical, fluorescence polarization, human | Platelet-activating factor acetylhydrolase IB subunit alpha1 (Homo sapiens), Q15102 | recombinant PAFAH1B3, FP-rhodamine probe | inhibition, % at 3.39 µM | actives 0.28% (n = 340,000) | AID 492972, 2010;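 active = inhibition above the screen-wide average of all tested compounds plus 3 SD, cut at about 25% in these data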
Target sequence (Q15102 whole entry, looked up): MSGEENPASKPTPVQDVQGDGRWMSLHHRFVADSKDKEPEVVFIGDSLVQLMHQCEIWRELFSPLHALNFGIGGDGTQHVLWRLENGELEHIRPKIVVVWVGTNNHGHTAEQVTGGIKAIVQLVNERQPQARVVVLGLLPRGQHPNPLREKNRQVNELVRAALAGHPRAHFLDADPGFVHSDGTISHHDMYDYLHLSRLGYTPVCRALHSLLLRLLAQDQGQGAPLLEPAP
PME-1 inh: PME-1 inhibitors via competitive probe labeling, primary screen, biochemical, fluorescence polarization, FP-Rh probe, HTS | Protein phosphatase methylesterase 1 (Homo sapiens), Q9Y570 | recombinant PME-1 | inhibition, % at 5.9 µM | actives 0.53% (n = 320,000) | AID 2130, 2009;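 active = inhibition above the campaign mean of all compounds plus 3 SD, cut at about 26% in these data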;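 also: competitive labeling of PME-1 active site by serine hydrolase directed probe; inhibitors block probe labeling so polarization falls and inhibition rises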
Target sequence (Q9Y570 whole entry, looked up): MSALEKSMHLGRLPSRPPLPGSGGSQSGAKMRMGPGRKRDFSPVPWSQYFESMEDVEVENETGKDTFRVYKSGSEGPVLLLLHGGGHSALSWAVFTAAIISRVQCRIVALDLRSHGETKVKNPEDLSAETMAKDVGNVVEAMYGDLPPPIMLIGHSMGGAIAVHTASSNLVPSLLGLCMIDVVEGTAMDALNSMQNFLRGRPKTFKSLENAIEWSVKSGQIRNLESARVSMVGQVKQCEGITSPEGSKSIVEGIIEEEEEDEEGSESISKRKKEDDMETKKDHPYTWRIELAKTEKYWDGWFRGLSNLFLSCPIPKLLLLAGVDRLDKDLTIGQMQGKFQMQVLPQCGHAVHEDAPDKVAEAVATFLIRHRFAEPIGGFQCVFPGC
Fam108B inh: mouse Fam108B serine hydrolase inhibitors, primary screen, counter-screen for RBBP9 inhibitor project, biochemical, fluorescence polarization. recombinant Fam108B, FP-Rh probe fluorescence polarization. inhibition, % at 9.51 µM. actives 0.33% (n = 300,000);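 active = inhibition above the screen mean inhibition plus 3 SD, computed separately per campaign, cut at about 18% in these data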;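 also: inhibitors lower polarization as less probe binds the enzyme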
PAFAH2 FP inh: PAFAH2 enzyme inhibitors, primary screen, biochemical, fluorescence polarization, human. inhibition, % at 3.39 µM. actives 0.99% (n = 340,000). Platelet-activating factor acetylhydrolase 2, cytoplasmic (Homo sapiens), Q99487. recombinant PAFAH2, FP-rhodamine activity probe;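 active = inhibition above the mean over all tested compounds plus 3 SD, cut at about 30% in these data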;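 also: inhibitors block probe labeling of enzyme so polarization drops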
PAFAH1B2 inh: PAFAH1B2 enzyme inhibitors, primary screen, biochemical, fluorescence polarization, human; Platelet-activating factor acetylhydrolase IB subunit alpha2 (Homo sapiens), P68402; recombinant PAFAH1B2, FP-rhodamine activity probe; inhibition, % at 3.39 µM; actives 1.2% (n = 340,000);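 active = inhibition above the mean of all tested compounds plus 3 SD, cut at about 24% in these data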
PAFAH1B3 confirm: PAFAH1B3 enzyme inhibitors, confirmation, biochemical, fluorescence polarization, human; shares compounds with PAFAH1B3 FP inh; recombinant PAFAH1B3, FP-Rh activity-based probe; inhibition, % at 3.39 µM; actives 30% (n = 390);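 active = average inhibition over triplicate runs above the hit cutoff set in the earlier primary screen, cut at about 25% in these data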
Of the large screens only hits and unclear results are named; the others gave an inactive call (follow-up assays come after a bar, where shown). The list is not random: actives were taken first. Their share in the collection is about 2.8%.

O=C1c2cccc3c([N+](=O)[O-])ccc(c23)C(=O)N1c1ccccn1	PAFAH1B3 FP inh 28.7 | PAFAH1B3 confirm 38.6
COc1cc(/C=C/C(=O)N2CCN(C(=O)/C=C/c3cc(OC)c(OC)c(OC)c3)CC2)cc(OC)c1OC	none
CC(=O)c1cccc(-n2nnnc2SCC(=O)Nc2cc(C)on2)c1	none
Cc1c(N=C2C=CC(=O)c3ccccc32)c(=O)n(-c2ccccc2)n1C	PAFAH1B3 FP inh 46.9 (no result: pPAFAH inh, PME-1 inh, Fam108B inh) | PAFAH1B3 confirm 36.8
C/C(=N/Nc1ccc(C(=O)O)cc1)c1ccc2c(c1)Nc1ccccc1S2	PAFAH1B3 FP inh 26 (no result: pPAFAH inh, PME-1 inh, Fam108B inh) | PAFAH1B3 confirm inactive
COc1ccc(/C=C/C(=O)NC(=S)Nc2cc([N+](=O)[O-])ccc2O)cc1OC	PAFAH1B3 FP inh 35.0 | PAFAH1B3 confirm 31.1
COc1ccc(CC(=O)N(C)Cc2cccc(OC)c2OC)cc1S(=O)(=O)N1CCOCC1	none
CCOc1ccccc1/C=C/c1nc2ccccc2[nH]c1=O	PAFAH1B3 FP inh 27.9 (no result: pPAFAH inh, PME-1 inh, Fam108B inh) | PAFAH1B3 confirm inactive
CCC(=O)Nc1c(C#N)c2nc3ccccc3nc2n1C1CCCCC1	none
O=c1oc2ccccc2c(Cl)c1CN1CCCCC1	none
CCc1ccc(S(=O)(=O)Nc2cc(SCC(=O)O)c(O)c3ccccc23)cc1	PAFAH1B3 FP inh 27.8 | PAFAH1B3 confirm inactive
O=C1C(=O)c2c(ccc3ccccc23)-c2ccccc21	PAFAH1B3 FP inh 56.2 (no result: pPAFAH inh, PME-1 inh, Fam108B inh) | PAFAH1B3 confirm inactive
Cc1cc(C(=O)NNS(=O)(=O)c2cc(C(=O)O)ccc2Cl)c(C)n1-c1ccccc1	none (no result: Fam108B inh)
Cc1csc(=O)n1CC(=O)OCC(=O)Nc1ccc(F)c(F)c1	none
CCOC(=O)c1c(C)[nH]c(C)c1C(=O)COC(=O)c1ccc([N+](=O)[O-])s1	PAFAH1B3 FP inh 45.5 (no result: Fam108B inh) | PAFAH1B3 confirm inactive
Nc1ccc2nn(-c3ccc(F)cc3)nc2c1	PAFAH1B3 FP inh 28 | PAFAH1B3 confirm inactive
CN(C(=O)CN1C(=O)c2ccccc2S1(=O)=O)C1CCCCC1	none (no result: PME-1 inh, Fam108B inh)
O=C(NC1CCN(S(=O)(=O)c2ccc(F)cc2)CC1)c1cccc(F)c1	none
COc1cc(C(=O)N/N=C/c2cn(Cc3cccc(F)c3)c3ccccc23)ccc1O	PAFAH1B3 FP inh 33.7 (no result: pPAFAH inh, PME-1 inh, Fam108B inh) | PAFAH1B3 confirm inactive
Cc1ccc(NC(=O)COC(=O)Cn2c(C)csc2=O)cc1S(=O)(=O)N1CCOCC1	none (no result: pPAFAH inh, PME-1 inh, Fam108B inh)
O=C(C[C@@H]1C/C=C\CCC(=O)OC[C@H](Cc2ccccc2)NC1=O)N[C@@H](CO)Cc1ccccc1	none (no result: PME-1 inh, Fam108B inh)
O=C(COC(=O)c1ccc([N+](=O)[O-])s1)Nc1ncc(C(F)(F)F)cc1Cl	PAFAH1B3 FP inh 30.4 | PAFAH1B3 confirm inactive
CNC(=O)COC(=O)/C=C/c1cccs1	none
O=C(/C=C/c1ccc(S(=O)(=O)N2CCOCC2)cc1)N1CCCCC1	none (no result: pPAFAH inh, PME-1 inh, Fam108B inh)
COc1ccccc1NC(=O)NNC(=O)c1cc2ccccc2cc1O	PAFAH1B3 FP inh 32 | PAFAH1B3 confirm 45
COc1cc2c(cc1OC)CN(C(=O)/C=C/c1cc(OC)c(OC)c(OC)c1)CC2	PAFAH1B3 FP inh 29.8 | PAFAH1B3 confirm inactive
COc1cc(CCNC2=CC(=O)c3ncccc3C2=O)ccc1O	PAFAH1B3 FP inh 35 (no result: pPAFAH inh, PME-1 inh, Fam108B inh) | PAFAH1B3 confirm inactive
O=C(COC(=O)c1ccc(Cl)c(S(=O)(=O)N2CCCCC2)c1)NCCc1ccccc1	none (no result: pPAFAH inh, PME-1 inh, Fam108B inh)
Nc1ccc(N(CCO)CCO)cc1	PAFAH1B3 FP inh 37.6 | PAFAH1B3 confirm inactive
O=C(O)CC/C(=C\c1ccc2c(c1)OCO2)c1nc2ccccc2s1	none
Oc1[nH]c2ccccc2c1N=Nc1cccc(Cl)c1	none
O=C(O)c1ccc(NC2=C(n3nnc4ccccc43)C(=O)c3ccccc3C2=O)cc1	PAFAH1B3 FP inh 28.5 | PAFAH1B3 confirm 25.9
O=C(NN=c1c(=O)c2ccccc2c1=O)c1ccccc1	PAFAH1B3 FP inh 37.5 | PAFAH1B3 confirm 31.7
COc1cc(C(=O)c2nccc3cc(OC)c(OC)cc23)c([N+](=O)[O-])cc1OC	PAFAH1B3 FP inh 40.5 | PAFAH1B3 confirm inactive
O=C(Cn1c(=S)[nH]c2ccccc2c1=O)N1CCN(c2ccccc2)CC1	PAFAH1B3 FP inh 25.7 | PAFAH1B3 confirm inactive
COC/C=C/C1=CC2=CC(=O)C(C)(OC(=O)c3cnc4ccccc4n3)C(=O)C2=CN1CCCCO (centres undefined)	none
O=C(N/N=C1\C/C(=N\NC(=O)c2ccncc2)c2ccccc21)c1ccncc1	PAFAH1B3 FP inh 28 | PAFAH1B3 confirm inactive
COc1cc(OC)cc(C(=O)NNC(=O)c2cc3ccccc3cc2O)c1	none (no result: pPAFAH inh, PME-1 inh, Fam108B inh)
CN(C)/C=C1\Oc2ccc3ccccc3c2C1=O	none
CCOC(=O)c1c(NC(=O)c2ccco2)n(C2CCCCC2)c2nc3ccccc3nc12	PAFAH1B3 FP inh 59 | PAFAH1B3 confirm inactive
O=C(O)c1ccc(Nc2nc(-c3ccc([N+](=O)[O-])cc3)nc3ccccc23)cc1	PAFAH1B3 FP inh 26.2 (no result: pPAFAH inh, PME-1 inh, Fam108B inh) | PAFAH1B3 confirm inactive
Cc1ccc(NC(=O)c2ccco2)nc1	none (no result: pPAFAH inh, PME-1 inh, Fam108B inh)
COc1ccc(NC(=O)C2CCCN2C(=O)Nc2ccc(OC)cc2)cc1 (centres undefined)	none (no result: pPAFAH inh, PME-1 inh, Fam108B inh)
CN(C)c1ccc(O)c2c1CC1CC3[C@@H](N(C)C)C(=O)C(C(N)=O)C(=O)[C@]3(O)C(=O)C1C2=O (some centres undefined)	none (no result: PME-1 inh, Fam108B inh)
COc1ccccc1CNC(=O)N1CCN(S(=O)(=O)c2ccccc2)CC1	none
C=CCc1c(C)nc2c(-c3ccccc3)cnn2c1N1CCOCC1	none (no result: pPAFAH inh, PME-1 inh, Fam108B inh)
CCN(CC(=O)Nc1c(F)cccc1F)C(=O)C1CC(=O)N(CCc2ccccc2)C1 (centres undefined)	none
Cc1ccc(NC(=O)NNC(=O)c2cc3ccccc3cc2O)cc1	PAFAH1B3 FP inh 46 | PAFAH1B3 confirm 76
C/C(=N\Nc1ccc(F)cc1F)c1cccs1	none (no result: PAFAH1B3 FP inh, PAFAH2 FP inh, PAFAH1B2 inh)
CC(=O)N(Cc1ccc(F)cc1)C1=C(NCc2ccccc2)C(=O)c2ccccc2C1=O	PAFAH1B3 FP inh 42 (no result: pPAFAH inh, PME-1 inh, Fam108B inh) | PAFAH1B3 confirm inactive
O=Cc1ccc(O)c2ncccc12	PAFAH1B3 FP inh 29.3 (no result: pPAFAH inh, PME-1 inh, Fam108B inh) | PAFAH1B3 confirm inactive
CCOC(=O)c1c(C)oc2c1c(C=NCCO)c(O)c1ccccc12	PAFAH1B3 FP inh 29.9 (no result: pPAFAH inh, PME-1 inh, Fam108B inh) | PAFAH1B3 confirm inactive
CCc1ccc(/C=C/C(=O)C2C(=O)c3ccccc3C2=O)cc1	PAFAH1B3 FP inh 28 | PAFAH1B3 confirm inactive
